# IL-1B inflam inh – blocks inflammasome-driven IL-1 beta release. 360,000 compounds, 4.7% hits. AID 743279. activity change, % at 57.5 µM. THP-1 LPS/ATP IL-1B secretion, AlphaLISA, 16 h; active compounds read low; in the data active means activity change below about -50%; inconclusive means mostly about -30% to -49%
#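 Secreted IL-1B measured by AlphaLISA bead assay after 16 h compound exposure of THP-1 cells; compounds (final up to 57.5 uM) added 1 h before LPS (250 ng/mL) and ATP (1.25 mM) stimulation; lower signal means less secretion.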
# TDP1 cell noCPT – qHTS for Inhibitors of human tyrosyl-DNA phosphodiesterase 1 (TDP1): qHTS in cells in absence of CPT; DT40 Tdp1-/- hTDP1 cells, no CPT, ATP luminescence, 48 h; Potency, µM (top dose mostly 46.2 µM), for inactives: at the top dose activity change, negative = growth inhibition, usual class: inhibitors; 420,000 compounds, 15% hits; AID 686978, 2013; further: potency means the concentration at half of the fitted maximal effect; nearly all actives have a fitted effect of over 55% in size
#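 Camptothecin absent (DMSO only). Human TDP1-complemented DT40 knockout cells, 400 cells/well, 37 °C for minimum 48 hr; ATP measured via CellTiter-Glo, 30 min dark incubation, luminescence.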
# DT40 TDP1 CPT – DT40-hTDP1 cell growth loss with CPT; chicken DT40 Tdp1-/-;hTDP1 cells + 20 nM CPT, ATP luminescence, 48 h; Potency, µM (doses to about 46.2 µM), for inactives: at the top dose activity change, negative = growth inhibition, most hits filed as inhibitors; 420,000 compounds, 12% hits; AID 686979; further: potency means the concentration at half of the fitted maximal effect; nearly all actives have a fitted effect of over 55% in size
#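 Chicken DT40 Tdp1-/- cells complemented with human TDP1, 400 cells/well, exposed to compounds plus 20 nM camptothecin for at least 48 h at 37 C; viability read as ATP content by CellTiter-Glo luminescence.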
# HT1080 IDH1KD tx – toxicity to HT-1080 IDH1 knockdown cells (counter line). HT-1080 IDH1 knockdown viability, ATP luminescence, 48 h. Potency, µM (highest dose often 46.1 µM), for the others: at the highest dose activity, negative = toxicity, actives largely listed as cytotoxic. 360,000 compounds, 2% hits. AID 686971;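 further: potency means the concentration at half of the fitted maximal effect; 0% = DMSO wells and -100% = cell-free medium wells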
#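 Knockdown cells (IDH1KD HT-1080) received compounds 2 h after plating at 750 cells/well and were kept 48 h at 37 °C in 5% FBS RPMI. A CellTiter-Glo luminescence read gave % activity for curve fitting.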
# HT1080-NT tox – kills 2HG-producing HT-1080-NT fibrosarcoma cells. Potency, µM (titrated, usually from 46.1 µM), for the others: at the highest dose activity, negative = less viability, hits mostly cytotoxic. 360,000 compounds, 1.6% hits. HT-1080-NT fibrosarcoma viability, CellTiter-Glo ATP luminescence, 48 h;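 further: NT is the 2HG producing partner of a matched IDH1 knockdown line; potency means the concentration at half of the fitted maximal effect; 0% = DMSO-treated cells and -100% = media-only wells without cells; nearly all actives have a fitted effect of over 55% in size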
#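 750 cells/well, RPMI + 5% FBS; 2 h settle, compound pin-transfer, 48 h at 37 degrees C. CellTiter-Glo 10 min RT, luminescence. Normalized to DMSO and media-only wells.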
# Numbers without * were called inactive; i = inactive; ? = inconclusive; / = not tested or not shown; ! = not confirmed by another sample; [ ] = dose if it differs, or a comment. A selection: hits, their analogues and other compounds. The true share with any hit is near 19%. Unless noted, the call rests on the fitted dose curve; in most records, active means well fitted curve in the direction sought with a large enough effect; inconclusive means small, poorly fitted or top-dose-only effect, or another doubt; inactive means no such curve, though single readings can be large; an effect the other way counts as inactive or inconclusive. Unless noted, on the % scale 0 is the no-effect control and ±100 the full control effect.
SMILES,IL-1B inflam inh,TDP1 cell noCPT,DT40 TDP1 CPT,HT1080 IDH1KD tx,HT1080-NT tox
COc1cc(NC(=O)c2cccc(NC3=NC4CS(=O)(=O)CC4S3)c2)cc(OC)c1OC (configuration not stated),6,1%,2%,0%,8%
O=C(CSC1=NS(=O)(=O)c2cc(F)ccc2N1)NCCc1ccccc1,9,-1%,2%,0%,-8%
CC(C)c1nc2scc(-c3ccc(Cl)cc3)c2c(=O)n1N,-19,?,26µM*,10%,6%
COc1ccc(-c2nnc(N3CCOCC3)c3ccccc23)cc1,/,19%,-15%,9%,15%
CCOC(=O)c1sc(NC(=O)CSc2nc3cccnc3n2C)nc1C,36,-14%,5%,11%,11%
CC1CCN(S(=O)(=O)c2ccc(C(=O)Nc3nnc(-c4ccco4)o3)cc2)CC1,i,18µM*,15µM*,-20%,-9%
COc1ccc(NC(=O)C2CC(=O)n3cnnc3S2)cc1 (configuration not stated),-4,4.6µM*,2.3µM*,6%,-1%
CC1(C)CN=c2s/c(=C\c3ccc(Cl)cc3)c(=O)n2C1,-86*,18µM*,12µM*,?,?
Oc1ccc(N=Nc2ccc3c(c2)OCCO3)c2cccnc12,44,1.6µM*,1.3µM*,1.3µM*,?
CC(C)(C)c1csc(NC(=O)c2ccncc2)n1,19,21µM*,?,-3%,-15%
CCCCCCCCCCCC[N+](C)(C)Cc1ccccc1,/,1.7µM*,1.5µM*,/,/
CCc1nnc(NC(=O)c2ccc(S(=O)(=O)N3CCCc4ccccc43)cc2)o1,56,11µM*,?,7.1µM*,?
N#Cc1cccc(-c2cncnc2NCCc2cnc[nH]2)c1,/,-25%,-12%,/,/
Cc1ccccc1CN1C(=O)c2ccccc2C1c1nnnn1-c1ccc2c(c1)OCCO2 (configuration not stated),99,4.1µM*,5.2µM*,3.3µM*,3.7µM*
C=CC[C@@H](CC(=O)OC(C)(C)C)C(=O)OC[C@@H]1CCCN1C(=O)[C@@H](CC=C)CC(=O)N[C@H](CO)Cc1ccccc1,-19,?,23µM*,-2%,-1%
COc1cc(SC)ccc1C(=O)Nc1ccc2c(c1)OCCO2,?,?,?,?,1.8µM*
S=c1[nH]nc(-c2ccccc2Cl)n1CC1CCCO1 (configuration not stated),19,0%,-1%,8%,7%
CC(=O)C1=CCC(c2ccccc2)N(S(=O)(=O)c2ccccc2)C1 (configuration not stated),-1,18µM*,29µM*,0%,1%
CCC1CCCCN1S(=O)(=O)c1ccc(NC(=O)c2cccnc2)cc1 (configuration not stated),59,?,-21%,-7%,-2%
CCCNC(=O)C[C@H]1C[C@H]2c3cc(NC(=O)Nc4ccc(F)cc4)ccc3O[C@H]2[C@@H](CO)O1,-6,2.3µM*,1.8µM*,9%,12%
Cc1ccc2c(CNCc3cccc(Cl)c3)c(C(=O)O)n(Cc3ccc(F)cc3Cl)c2c1,/,3.3µM*,3.3µM*,/,/
CCCCN(C)c1c(C)nc2ccc(C(=O)NC3CCN(C)CC3)cn12,-4,?,?,-8%,?
COc1ccc(C2C(=O)N(C3CCCCCC3)CC(=O)N2CCC2=CCCCC2)cc1 (configuration not stated),/,15µM*,23µM*,/,/
C[C@@H](CC#N)CN1CC[C@H](C(C)(C)C)CCC1=O,25,-4%,1%,5%,0%
C[C@H](NS(=O)(=O)c1ccc2c(c1)OCCCO2)C(=O)N1CCN(c2ccc(F)cc2)CC1,5,2%,?,2%,-2%
SMILES,IL-1B inflam inh,TDP1 cell noCPT,DT40 TDP1 CPT,HT1080 IDH1KD tx,HT1080-NT tox
COc1ccc2c(c1)C(CC(=O)NN)CCC2 (configuration not stated),26,-4%,-29%,1.6µM*,7.3µM*
O=C(CCN1C(=O)/C(=C/c2ccccc2)SC1=S)Nc1ccccn1,11,-13%,-14%,-6%,-5%
COc1cccc(-c2cncnc2NC2CCNCC2)c1,/,-4%,3%,/,/
CCCc1cnc2c(c1SCc1cccc(C)c1)c(=O)n(C)c(=O)n2C,/,?,16µM*,/,/
COC(=O)c1cc(=O)n(-c2ccc(F)cc2)c(=Nc2ccc(F)cc2)s1,-105*,6.5µM*,6.5µM*,?,?
NC(CSC1(c2cccc3ccccc23)c2ccccc2-c2ccccc21)C(=O)O (configuration not stated),17,?,?,1%,1%
COc1ccc(CN(C(=O)c2cc(=O)c3ccccc3o2)C2CCS(=O)(=O)C2)cc1 (configuration not stated),37,4%,-2%,3%,-1%
COc1ccc(N2CCN(C(=O)c3ccc(NS(=O)(=O)c4cccs4)cc3)CC2)cc1,4,13µM*,?,0%,-3%
N#CC(=C1C=C(Br)C(=NO)C=C1Cl)c1cccc2ccccc12,-19,?,?,?,?
CC1(Cc2ccccc2C#N)C(=O)Nc2cc(-c3ccccc3Cl)ccc21 (configuration not stated),-20,?,23µM*,?,?
CN(C)/C=C/c1oc2ccc(O)cc2c1[N+](=O)[O-],-9,?,5%,-29%,-21%
Cc1ccc(-c2cnc(C(O)c3ccc(C)cc3)[nH]2)cc1 (configuration not stated),17,-30%,-11%,11%,15%
COc1ccccc1N1CCN(C(=O)C(=O)c2c[nH]c3ccccc23)CC1,-13,?,-13%,-1%,-1%
O=C(c1cccc(C(=O)N(c2ccccn2)C2CCCCC2)c1)N(c1ccccn1)C1CCCCC1,-21,9.2µM*,12µM*,-6%,15%
CCOC(=O)C1=CN(Cc2ccco2)S(=O)(=O)N(CC)C1c1ccc(F)c(Cl)c1 (configuration not stated),-28,?,?,-3%,0%
CC(=O)Nc1ccc(-c2nnn(CC(=O)Nc3ccc4c(c3)OCO4)n2)cc1Cl,12,-9%,0%,2%,-1%
CCCc1nc(SCC(=O)Nc2ccccc2)c2c(=O)n(C)c(=O)n(C)c2n1,79,?,?,1%,23%
CC(C)C(C)(C#N)NC(=O)COC(=O)C1CCN(S(=O)(=O)c2ccc3c(c2)OCCO3)CC1 (configuration not stated),-3,7%,2%,24%,8%
COc1ccc(OC)c(N(CC(=O)NC2CCCCCC2)S(=O)(=O)c2ccc(C)cc2)c1,-4,23µM*,23µM*,3%,-1%
COC(=O)c1ccc(-n2nnnc2SCC(=O)Nc2ccccc2C(=O)OC)cc1,19,?,?,-2%,-1%
CCOC(=O)C1CCN(Cc2cnc(Oc3ccc(C(C)(C)C)cc3)s2)CC1,47,21µM*,?,-5%,-2%
CC(=O)Nc1ccc(SCC(=O)c2ccc(Br)s2)cc1,-12,?,?,18µM*,26µM*
CCN1CCN(c2ccc(S(=O)(=O)N3CCCCC3)cc2NC(=O)/C=C/c2ccc(OC)c(OC)c2)CC1,-5,?,?,7%,6%
CCC(=O)N1c2ccc(S(=O)(=O)N3CCC(C)CC3)cc2CC1C (configuration not stated),/,-27%,-29%,/,/
